Assay results from PubChem BioAssay (Tox21).
Several values for one entry are separate records, joined by “and”; a condition that tells them apart may be missing. Equal values may be shown once. Inconclusive results are not listed. The source holds several records for some structures; these can differ, active in one and inactive in another. Activity calls are given as the source filed them. Unless noted, calls come from the whole dose curve; as a rule, active = well fitted curve in the direction sought with a large enough effect in the repeat runs; inconclusive = weak or mixed curves; inactive = no such curve, though single readings can be large; an effect the other way counts as inactive or inconclusive.

Columns and labels:
[1] = qHTS assay to identify small molecule agonists of H2AX (AID 1224845; active = well fitted activation curve with a large enough effect in the signal ratio in the repeat runs, not every such curve was filed as active; the % refers to the signal ratio; note: potency is the fitted concentration of half-maximal effect)
How it was run: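 Phospho-H2AX Ser139 measured by HTRF (ex 320 nm; em 665 and 620 nm) after 24 hr antibody incubation. Compounds, 15 concentrations, 0.76% DMSO, were applied to CHO-K1 cells for 3hr at 37C before lysis.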

[2] = qHTS assay to identify small molecule agonists of the hypoxia (HIF-1) signaling pathway (AID 1224846; active = well fitted activation curve with a large enough effect in the signal ratio in the repeat runs, not every such curve was filed as active; the % refers to the signal ratio)
How it was run: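 Agonist mode reporter screen. ME-180 cells stably expressing bla under HRE control received test compounds in DMSO for 17 hrs (37C, 5% CO2), and beta-lactamase activity was then detected with the CCF4-AM FRET substrate.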

[3] = qHTS assay to identify small molecule agonists of H2AX - cell viability counter screen (AID 1224847; calls by dose curve; note: nearly all actives have a fitted effect of over 30% in size; note: potency is the fitted concentration of half-maximal effect)
How it was run: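 Viability of CHO-K1 (wild type) cells after 3 hr compound exposure was measured by CellTiter-Glo luminescence.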

[4] = qHTS RealTime-Glo MT Cell Viability Assay in HepG2 cells - 24 hour (AID 1224867); note: nearly all actives have a fitted effect of over 50% in size
How it was run: (§1)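 Luminescence read-out: viable HepG2 cells reduce a prosubstrate to a NanoLuc substrate, giving a signal proportional to live cell number. Reads taken at 0, 8, 16, 24, 32 and 40 h of compound exposure at 37 C.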

[5] = A CellTox Green Cytotoxicity Assay to monitor cytotoxicity in HEK293 cells - 0 hour (AID 1224869); note: nearly all actives have a fitted effect of over 50% in size
How it was run: (§2)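 Dead-cell fluorescence measured kinetically: asymmetric cyanine dye, HEK293, 600 cells/well, 5 h settle, 23 nL cpd/DMSO, 37 C, reads 0–40 h every 8 h.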

[6] = A CellTox Green Cytotoxicity Assay to monitor cytotoxicity in HEK293 cells - 40 hour (AID 1224871); note: nearly all actives have a fitted effect of over 45% in size
How it was run: as §2

[7] = qHTS RealTime-Glo MT Cell Viability Assay in HEK293 cells - 16 hour (AID 1224872); note: nearly all actives have a fitted effect of over 50% in size; note: potency is the fitted concentration of half-maximal effect
How it was run: (§3)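 Nonlytic real-time viability readout: viable cells convert prosubstrate to NanoLuc substrate, giving luminescence proportional to live cell number. HEK293, 600 cells/well, compound added after 5 h, continuous culture at 37 C.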

[8] = qHTS RealTime-Glo MT Cell Viability Assay in HepG2 cells - 8 hour (AID 1224873); note: nearly all actives have a fitted effect of over 55% in size
How it was run: (§4)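 Real-time viability: cells seeded at 600 per well together with NanoLuc and cell-permeant prosubstrate, compounds added after 5 h incubation. Luminescence tracked at 0, 8, 16, 24, 32 and 40 h of exposure.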

[9] = qHTS RealTime-Glo MT Cell Viability Assay in HEK293 cells - 40 hour (AID 1224874); conditions: RealTime-Glo luminescence; max response: stronger effect = lower value; note: nearly all actives have a fitted effect of over 50% in size; note: potency is the fitted concentration of half-maximal effect
How it was run: (§5)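 600 HEK293 cells per well, dispensed already mixed with RealTime-Glo MT reagents. Compound dosing came 5 h later. The same wells were read for luminescence at 0, 8, 16, 24, 32 and 40 h of exposure at 37 C.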

[10] = A CellTox Green Cytotoxicity Assay to monitor cytotoxicity in HEK293 cells - 24 hour (AID 1224875); note: nearly all actives have a fitted effect of over 45% in size
How it was run: as §2

[11] = A CellTox Green Cytotoxicity Assay to monitor cytotoxicity in HepG2 cells - 16 hour (AID 1224876); note: nearly all actives have a fitted effect of over 45% in size; note: potency is the fitted concentration of half-maximal effect
How it was run: (§6)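 First, HepG2 cells (600/well) mixed with reagent were plated; second, after 5 h at 37 C they received compounds via pintool; third, fluorescence was measured at 0 h through 40 h at 8 h intervals.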

[12] = A CellTox Green Cytotoxicity Assay to monitor cytotoxicity in HepG2 cells - 24 hour (AID 1224878); note: nearly all actives have a fitted effect of over 45% in size; note: potency is the fitted concentration of half-maximal effect
How it was run: as §6

[13] = A CellTox Green Cytotoxicity Assay to monitor cytotoxicity in HepG2 cells - 40 hour (AID 1224879); note: nearly all actives have a fitted effect of over 40% in size; note: potency is the fitted concentration of half-maximal effect
How it was run: as §6

[14] = qHTS RealTime-Glo MT Cell Viability Assay in HEK293 cells - 0 hour (AID 1224880)
How it was run: as §5

[15] = A CellTox Green Cytotoxicity Assay to monitor cytotoxicity in HEK293 cells - 32 hour (AID 1224881); note: nearly all actives have a fitted effect of over 40% in size
How it was run: as §2

[16] = qHTS RealTime-Glo MT Cell Viability Assay in HepG2 cells - 40 hour (AID 1224870); note: nearly all actives have a fitted effect of over 50% in size
How it was run: as §4

[17] = qHTS RealTime-Glo MT Cell Viability Assay in HepG2 cells - 32 hour (AID 1224877); note: nearly all actives have a fitted effect of over 55% in size
How it was run: as §1

[18] = qHTS assay to identify small molecule antagonists of the estrogen related receptor (ERR) signaling pathway from Tox21 library (AID 1224848); note: nearly all actives have a fitted effect of over 50% in size; note: potency is the fitted concentration of half-maximal effect
How it was run: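 ERR cell line, 2,000 cells/well. 6 h settle, then compound (DMSO) added; 18 h at 37 C; ONE-Glo luminescence after 30 min RT.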

[19] = qHTS assay to identify small molecule agonists of the estrogen related receptor (ERR) signaling pathway from Tox21 library (AID 1224849; calls by dose curve; note: nearly all actives have a fitted effect of over 15% in size); conditions: ERR reporter cell line, ONE-Glo luciferase, 18 h
How it was run: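 Quantitative HTS in agonist format: NTP ERR cell line, compounds transferred in DMSO after 6 h plating, 18 h incubation at 37 C, ONE-Glo luminescence endpoint.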

[20] = qHTS RealTime-Glo MT Cell Viability Assay in HEK293 cells - 32 hour (AID 1224868); note: nearly all actives have a fitted effect of over 50% in size; note: potency is the fitted concentration of half-maximal effect
How it was run: as §3
% is set by controls: 0 for no effect and ±100 for the full control effect.

C[C@]12CC[C@H]3[C@@H](CCC4=CC(=O)CC[C@@H]43)[C@@H]1CC[C@@H]2O
inactive: outcome [2] | Potency [3] | Potency [4] | Potency [5] | Potency [6] | Potency [7] | Potency [8] | max response [9] -22.5% | Potency [10] | Potency [11] | Potency [12] | Potency [13] | Potency [14] | Potency [15]
active: Potency [1] 99.8 µM

C=CC(Cl)CCl (configuration not stated)
inactive: Potency [1] | outcome [2] | Potency [3] | Potency [4] | Potency [5] | Potency [16] | Potency [6] | Potency [7] | Potency [8] | max response [9] 19.1% and 0.374% | Potency [10] | Potency [11] | Potency [17] | Potency [12] | Potency [13] | Potency [14]

Cc1ccc([N+](=O)[O-])cc1
inactive: Potency [1] | outcome [2] | Potency [3] | Potency [4] | Potency [5] | Potency [16] | Potency [6] | Potency [7] | Potency [8] | max response [9] 7.21% and 12.5% | Potency [10] | Potency [11] | Potency [12] | Potency [13] | Potency [14] | Potency [15]

CCNc1nc(Cl)nc(NC(C)(C)C#N)n1
inactive: Potency [1] | outcome [2] | Potency [3] | Potency [4] | Potency [5] | Potency [16] | Potency [6] | Potency [7] | Potency [8] | Potency [10] | Potency [11] | Potency [17] | Potency [12] | Potency [13] | Potency [14]

CCCCC(C#N)(Cn1cncn1)c1ccc(Cl)cc1 (configuration not stated)
active: Potency [18] 48.4 µM
inactive: outcome [2] | Potency [3] | activity change, positive = activation ([19]; at 92.4 µM (top of the series)) -34.1% and -20% | Potency [4] | Potency [20] | Potency [5] | Potency [6] | Potency [7] | Potency [8] | Potency [10] | Potency [11] | Potency [17] | Potency [12] | Potency [14] | Potency [15]

CC(C)(O)C(=O)Nc1ccc([N+](=O)[O-])c(C(F)(F)F)c1
inactive: outcome [2] | activity change, positive = activation ([19]; at 42.5 µM (top of the series)) -39.6% | activity change, positive = activation ([19]; at 92.4 µM (top of the series)) -47.4% | Potency [4] | Potency [5] | Potency [16] | Potency [6] | Potency [8] | Potency [10] | Potency [11] | Potency [12] | Potency [13] | Potency [14] | Potency [15]
active: Potency [3] 57.8 µM and 73.6 µM | Potency [18] 9.89 µM and 17.8 µM | Potency [20] 25.1 µM and 16 µM | Potency [7] 25.1 µM and 25.3 µM

COP(=O)(NC(C)=O)SC (configuration not stated)
inactive: Potency [1] | outcome [2] | Potency [3] | Potency [4] | Potency [5] | Potency [6] | Potency [7] | Potency [8] | max response [9] 1.36% and 10.1% | Potency [10] | Potency [11] | Potency [17] | Potency [12] | Potency [13] | Potency [14] | Potency [15]

CCC1(c2ccc(N)cc2)CCC(=O)NC1=O (configuration not stated)
inactive: Potency [1] | Potency [3] | Potency [18] | activity change, positive = activation ([19]; at 42.5 µM (top of the series)) 5.08% | activity change, positive = activation ([19]; at 92.4 µM (top of the series)) -19.8% | Potency [4] | Potency [20] | Potency [5] | Potency [6] | Potency [7] | Potency [8] | max response [9] 6.38% | Potency [10] | Potency [11] | Potency [17] | Potency [12] | Potency [13] | Potency [14]

S=c1[nH]c2ccccc2[nH]1
inactive and 21.9 µM (active): Potency [11] | Potency [12] | Potency [13]
inactive: outcome [2] | Potency [3] | Potency [18] | activity change, positive = activation ([19]; at 92.4 µM (top of the series)) -4.19% and 0.256% | Potency [4] | Potency [5] | Potency [16] | Potency [6] | Potency [7] | Potency [8] | max response [9] 4.47% and 4.64% | Potency [10] | Potency [17] | Potency [14] | Potency [15]

CC1(C)Cc2cccc(O)c2O1
inactive: Potency [1] | outcome [2] | Potency [3] | Potency [4] | Potency [20] | Potency [5] | Potency [6] | Potency [7] | Potency [8] | Potency [10] | Potency [11] | Potency [12] | Potency [13] | Potency [14]

CCOP(=S)(OCC)SCn1c(=O)oc2cc(Cl)ccc21
active: Potency [20] 29.5 µM | Potency [7] 26.3 µM and 19.5 µM | Potency [9] 29.5 µM
inactive: Potency [1] | outcome [2] | Potency [4] | Potency [5] | Potency [6] | Potency [8] | Potency [10] | Potency [11] | Potency [17] | Potency [12] | Potency [13] | Potency [14]
